# Data as given in ChEMBL document CHEMBL3988442, “University of Dundee, Small-Polar-MMV Screening Library” (2021).
# Biological target: T1, Methionyl-tRNA synthetase, putative (Leishmania donovani (strain BPK282A1)) (UniProt E9BF75)
# T1 sequence (whole entry): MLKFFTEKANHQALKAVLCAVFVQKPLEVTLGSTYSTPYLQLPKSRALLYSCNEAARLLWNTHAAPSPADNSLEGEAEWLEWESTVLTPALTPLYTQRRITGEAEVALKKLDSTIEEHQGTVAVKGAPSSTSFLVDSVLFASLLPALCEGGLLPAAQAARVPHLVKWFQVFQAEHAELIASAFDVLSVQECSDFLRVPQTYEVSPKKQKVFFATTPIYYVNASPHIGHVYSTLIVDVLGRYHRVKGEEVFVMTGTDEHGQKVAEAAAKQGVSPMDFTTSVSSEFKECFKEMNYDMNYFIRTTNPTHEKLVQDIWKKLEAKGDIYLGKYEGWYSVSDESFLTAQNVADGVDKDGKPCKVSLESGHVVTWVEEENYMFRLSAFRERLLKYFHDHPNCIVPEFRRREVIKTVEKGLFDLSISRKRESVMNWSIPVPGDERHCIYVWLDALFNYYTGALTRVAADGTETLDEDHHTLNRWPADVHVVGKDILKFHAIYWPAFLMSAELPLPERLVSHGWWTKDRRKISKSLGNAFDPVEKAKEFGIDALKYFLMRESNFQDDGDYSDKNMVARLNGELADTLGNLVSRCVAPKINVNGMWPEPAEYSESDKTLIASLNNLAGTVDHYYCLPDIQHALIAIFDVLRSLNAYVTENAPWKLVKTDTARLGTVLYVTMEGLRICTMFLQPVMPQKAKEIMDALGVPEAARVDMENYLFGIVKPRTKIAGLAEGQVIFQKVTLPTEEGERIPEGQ
# Assay: Leishmania donovani Methionine tRNA synthetase (LdMetRS):v7. Dose response assay
# Assay type: functional
# Design: conc 80 nM, time 150 minutes
structure (smiles),measurement,setting,value
CS(=O)(=O)N1CCN(c2ccc3ccc(C(=O)NC4CCN(c5ncccn5)CC4)cn23)CC1,PXC50,"BOTTOM 1.498519447, HILLSLOPE 2.25926472, MAX_EFFECT 69.85645933, TOP 69.17206782",4.97
same,PXC50,"BOTTOM 9.613017987, HILLSLOPE 3.179249655, MAX_EFFECT 74.58866545, TOP 74.15419217",4.86
CS(=O)(=O)N1CCN(c2ccc3ccc(C(=O)NC4CCCC4)nn23)CC1,PXC50,MAX_EFFECT 4.387568556,< 4
same,PXC50,MAX_EFFECT 8.612440191,< 4
Cc1ccc(-c2cc(C(F)(F)F)nc(NCCCN(C)C)n2)cc1,PXC50,MAX_EFFECT 7.446808511,< 4
same,PXC50,MAX_EFFECT 8.808290155,< 4
Cc1sc2nc(CCN)nc(N3CCN(S(C)(=O)=O)CC3)c2c1C,PXC50,MAX_EFFECT 9.660574413,< 4
same,PXC50,MAX_EFFECT 10.96605744,< 4
Cc1cc2c(N3CCN(C)CC3)nc(-c3cccnc3)nc2s1,PXC50,MAX_EFFECT 6.010928962,< 4
same,PXC50,MAX_EFFECT 7.486631016,< 4
Oc1c(Cl)cc(Cl)cc1CNc1nccs1,PXC50,MAX_EFFECT 15.39923954,< 3
same,PXC50,MAX_EFFECT 20.51835853,< 3
Cc1nc(N2CCNC(=O)CC2C)c2c(-c3ccccc3)csc2n1 (stereo not given),PXC50,MAX_EFFECT 10.43256997,< 4
same,PXC50,MAX_EFFECT 12.34256927,< 4
CCNc1nc(CC)nc2sc(CC)cc12,PXC50,MAX_EFFECT 7.537688442,< 4
same,PXC50,MAX_EFFECT 11.05651106,< 4
Nc1cc(O)c(Cl)cc1Cl,PXC50,MAX_EFFECT 7.034220532,< 3
same,PXC50,MAX_EFFECT 11.44708423,< 3
Cc1nc(NC(Cc2ccccc2)C(=O)O)c2c3c(sc2n1)CCCC3 (stereo not given),PXC50,MAX_EFFECT 23.07692308,< 4
same,PXC50,MAX_EFFECT 25.24509804,< 4
CS(=O)(=O)N1CCN(c2ccc3ccc(C(=O)N4CCCCO4)cn23)CC1,PXC50,"BOTTOM 3.408302262, HILLSLOPE 2.699207266, MAX_EFFECT 56.14035088, TOP 100.0",4.33
same,PXC50,"BOTTOM -1.088314762, HILLSLOPE 0.901802249, MAX_EFFECT 54.6875, TOP 100.0",4.49
Cc1cc2c(NC3CCCCC3)nc(-c3cccnc3)nc2s1,PXC50,MAX_EFFECT 17.08542714,< 4
same,PXC50,MAX_EFFECT 19.41031941,< 4
Cc1cc(N)n(-c2nc(C)nc3sc4c(c23)CCCC4)n1,PXC50,MAX_EFFECT 11.22994652,< 4
same,PXC50,MAX_EFFECT 12.02185792,< 4
Cn1cc(CN2CCC(F)(F)C3(CCN(c4ccccn4)C3)C2)cn1 (stereo not given),PXC50,MAX_EFFECT 6.802721088,< 4
same,PXC50,MAX_EFFECT 8.971962617,< 4
CCc1cc2c(NC(C(=O)O)C(C)C)nc(-c3ccccc3)nc2s1 (stereo not given),PXC50,MAX_EFFECT 27.80748663,< 4
same,PXC50,MAX_EFFECT 31.69398907,< 4
Cn1cc(CN2CCC(F)(F)C3(CCN(c4cccnc4)C3)C2)cn1 (stereo not given),PXC50,MAX_EFFECT 3.888888889,< 4
same,PXC50,MAX_EFFECT 8.450704225,< 4
CCCNc1nc(-c2ccc(C)cc2)cc(C(F)(F)F)n1,PXC50,MAX_EFFECT 6.21761658,< 4
same,PXC50,MAX_EFFECT 10.10638298,< 4
Cc1nn(C)cc1-c1cc(C(F)(F)F)nc(NC2CCCCC2)n1,PXC50,MAX_EFFECT 7.049608355,< 4
same,PXC50,MAX_EFFECT 12.01044386,< 4
CC(C)(CN)COc1cccc(F)c1Oc1ccc(Cl)cc1,PXC50,MAX_EFFECT 16.84434968,< 4
same,PXC50,MAX_EFFECT 20.08281573,< 4
OB1OCc2cc(Cl)ncc21,PXC50,MAX_EFFECT 7.762557078,< 4
same,PXC50,MAX_EFFECT 14.1509434,< 4
CCNc1cc(-c2ccccn2)nc(Nc2ccc(OC)cc2)n1,PXC50,MAX_EFFECT 22.3255814,< 4
same,PXC50,MAX_EFFECT 23.54312354,< 4
CCNc1nc(-c2ccc(C)cc2)cc(C(F)(F)F)n1,PXC50,MAX_EFFECT 4.797979798,< 4
same,PXC50,MAX_EFFECT 5.102040816,< 4
Cc1nc(N2CCC(NS(C)(=O)=O)CC2)c2c(-c3cccs3)csc2n1,PXC50,MAX_EFFECT 36.61616162,< 4
same,PXC50,MAX_EFFECT 37.24489796,< 4
Cc1ccc(N2CCC3(CN(Cc4cccs4)CCC3(F)F)C2)nn1 (stereo not given),PXC50,MAX_EFFECT 4.988662132,< 4
same,PXC50,MAX_EFFECT 10.8411215,< 4
CN(C)C(=O)N1CCN(c2ccc3ccc(C(=O)NC4CC4)cn23)CC1,PXC50,"BOTTOM 3.433705082, HILLSLOPE 1.394575879, MAX_EFFECT 54.57943925, TOP 100.0",4.05
same,PXC50,MAX_EFFECT 48.07256236,< 4
CCc1cc2c(NCCCN(C)C)nc(C)nc2s1,PXC50,MAX_EFFECT 11.55778894,< 4
same,PXC50,MAX_EFFECT 12.03931204,< 4
CCN(CC)c1ccc2ccc(C(=O)N(C)C)cn12,PXC50,MAX_EFFECT 27.22222222,< 4
same,PXC50,MAX_EFFECT 35.21126761,< 4
O=C(c1cnccn1)N1CCC(F)(F)C2(CCN(c3ccccn3)C2)C1 (stereo not given),PXC50,MAX_EFFECT 7.962962963,< 4
same,PXC50,MAX_EFFECT 7.981220657,< 4
Cc1sc2nc(-c3cccs3)nc(N3CCNC(=O)C3)c2c1C,PXC50,MAX_EFFECT 4.8,< 4
same,PXC50,MAX_EFFECT 8.994708995,< 4
Cc1nc(N[C@@H](CC(C)C)C(=O)O)c2c3c(sc2n1)CCCC3,PXC50,MAX_EFFECT 23.93617021,< 4
same,PXC50,MAX_EFFECT 24.87046632,< 4
